Only some compounds are listed: those with a hit (about 1.2% of all), similar ones and a draw of the others.
PrP UTR inh – inhibition of PrP 5' UTR reporter expression. cell-based PrP 5' UTR mRNA reporter, plate reader. hit rate 0.35% among 340,000. inhibition, % (test concentration not listed). AID 488862, 2010; in the data active = inhibition above about 52%; also: 0 = median of the neutral control wells
TcdB inh – TcdB glycohydrolase inhibitors, primary screen, biochemical, single point, plate reader. hit rate 0.24% among 350,000. inhibition, % at 9.99 µM. AID 652162, 2013. Toxin B (Clostridioides difficile), P18177. TcdB glycohydrolase enzymatic assay; in the data active = inhibition above about 10%
ugtP null kill – growth inhibition of ugtP-null S. aureus, primary screen, RN4220 ugtP deletion, OD600; 16 h; AID 1259309, 2017; growth inhibition, % (test concentration not listed); hit rate 0.54% among 330,000; in the data active = growth inhibition above about 68%;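 also: plate controls were untreated wells for no effect and antibiotic for full effect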
PfHsp40 rescue – rescue of yeast from PfHsp40 toxicity, primary screen, S. cerevisiae, ATP luminescence | S. cerevisiae expressing PfHsp40, growth rescue | hit rate 0.68% among 340,000 | growth rescue, % at 12.5 µM; in the data active = growth rescue above about 28%, passing the limit was not always enough;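 also: yeast W303a lacking pdr1 and pdr3 grown in galactose medium; growth measured after three days at 30 °C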
RN4220 kill – growth inhibition of S. aureus RN4220, primary screen, OD600; 16 h; hit rate 0.33% among 330,000; AID 1259311, 2017; inhibition, % (no concentration beside the values); in the data active = inhibition above about 85%;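 also: plate controls were untreated cells for no effect and reference antibiotic for full effect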
Numbers without * were called inactive; u = inconclusive; x = no result shown.

SMILES	PrP UTR inh	TcdB inh	ugtP null kill	PfHsp40 rescue	RN4220 kill
Cc1cccc(/C=N/NC(=O)c2c(-c3ccccc3)noc2C)c1O	-1.5	-1.1	x	-0.2	x
Cc1ccc(/C=N/NC(=O)CSc2nc3ccccc3s2)o1	-48.3	-0.7	x	-1.8	x
O=S(c1ccccc1O)S(=O)c1ccccc1O (stereo not drawn)	-20.9	-1.1	-2.8	144.0*	3.7
COc1ccccc1NS(=O)(=O)c1cccc(C(=O)NN=Cc2ccc([N+](=O)[O-])o2)c1	x	x	98.9*	x	98.5*
Cc1ccc(CN2CCC(CNC(=O)Nc3ccccc3F)CC2)cc1	-1.3	1.8	13.4	54.6*	0.7
Cc1onc(-c2ccccc2)c1C(=O)NC(=S)NNC(=O)c1ccncc1	-4.6	0.9	3.5	2.5	26.8
C[C@@H]1CN([C@@H](C)CO)C(=O)Cc2cc(NC(=O)C3CC3)ccc2O[C@H]1CN(C)Cc1ccc(Oc2ccccc2)cc1	x	0.0	x	x	x
CC1=C(C(=O)O)N2C(=O)C(NC(=O)c3ccn(C)n3)C2SC1 (stereo not drawn)	-9.5	x	3.5	0.1	4.2
CC(C)C(=O)N1CCN(c2ccc(NC(=O)c3ccc([N+](=O)[O-])o3)cc2Cl)CC1	-74.1	2.9	55.5	3.5	47.5
O=C(COc1ccc2ccccc2c1)Nc1nccs1	-18.8	1.9	0.8	-1.1	9.7
Cc1ccc(O)c(C2=NNC(O)(C(F)(F)F)C2)c1 (stereo not drawn)	2.0	x	x	38.9*	x
OC[C@H]1[C@@H](c2ccc(C#CC3(O)CCCC3)cc2)[C@H]2CN(Cc3cccnc3)CCCCN21	x	-0.8	x	x	x
O=C(Cc1cccs1)Nc1ccc(N2CCOCC2)cc1	-24.0	-0.4	-0.3	34.6*	-2.4
CCCc1ccc(C(C)NC(=S)NCc2ccc(F)cc2)cc1 (stereo not drawn)	-7.8	0.2	-21.4	-1.4	-10.5
Cc1nn2c(-c3ccncc3)nnc2c2ccccc12	-18.2	x	-0.5	57.4*	5.1
Cc1noc(C)c1S(=O)(=O)Nc1ccc2c(c1)C(=O)N([C@@H](C)CO)C[C@H](C)[C@H](CN(C)C)OCCCC[C@@H](C)O2	x	-1.9	x	x	x
CC(C)c1cc(-c2cc(C(=O)NCc3ccccc3)on2)nc(NCC2CC2)n1	-14.2	2.2	-4.4	386.6*	-12.8
Cc1cc(C(=O)N2CCCC(CO)(Cc3ccc(F)cc3)C2)c(C)o1 (stereo not drawn)	-20.9	-0.5	3.9	-1.1	0.9
O=c1c2cc(F)ccc2sn1-c1ccc(F)cc1	-13.1	x	x	76.4*	x
O=C(Nc1cccc(O)c1)c1ccc(C(F)(F)F)cc1	-83.1	2.9	-5.7	-0.2	1.1
O=C(Cn1cncn1)NN=Cc1cc([N+](=O)[O-])ccc1O	x	x	75.7	x	87.7*
Oc1ccc(/C=N/N2CCN(Cc3ccccc3)CC2)cc1	-26.6	17.6*	x	-0.5	x
CC(C)n1c(O)c(C2c3cc(Cl)ccc3Oc3[nH]c(=O)n(C(C)C)c(=O)c32)c(=O)[nH]c1=O (stereo not drawn)	-17.7	x	1.8	281.3*	35.8
O=C(C[C@@H]1CC[C@@H]2[C@H](COC[C@@H](O)CN2C(=O)Nc2cccc(Cl)c2)O1)NCCCN1CCOCC1	x	1.2	x	x	x
COc1ccc(NC(=O)N(C)C[C@@H]2Oc3ccc(NC(=O)Nc4c(C)noc4C)cc3CC(=O)N([C@@H](C)CO)C[C@H]2C)cc1	x	0.2	x	x	x
SMILES	PrP UTR inh	TcdB inh	ugtP null kill	PfHsp40 rescue	RN4220 kill
CCCNC(=O)[C@@H]1[C@@H](CO)[C@@H]2Cn3c(ccc(C4=CCCCC4)c3=O)[C@@H]2N1C(=O)c1cnccn1	x	-0.3	x	x	x
CC(C)(C)N1C(=O)c2ccc(C(=O)Nc3ccc(O)cc3)cc2C1=O	-38.2	22.5*	-0.1	-0.4	-3.8
c1ccc(NC(c2ccccc2)c2ccncc2)cc1 (stereo not drawn)	3.9	0.5	-1.6	-0.7	-6.4
COc1cc(/C=C/c2ccc3c(Br)cc(Br)c(O)c3n2)ccc1O	27.6	0.0	99.7*	-0.7	98.5*
CCOC(=O)c1cc2c(C(F)(F)F)cc(-c3ccccc3)nc2o1	-0.8	x	4.7	0.8	-1.7
Cc1ccc(COc2ccc(Br)cc2C=NO)cc1	x	x	99.9*	x	-9.3
COC(=O)C(Cc1ccccc1)NC(=O)CSc1nc(C)cc(=O)[nH]1 (stereo not drawn)	-54.4	22.0*	8.9	3.0	3.5
O=c1cc(-c2ccccc2Cl)oc2c([N+](=O)[O-])c(O)cc(O)c12	15.9	-0.1	90.8*	1.7	87.2*
CCCCCCCCOc1ccc(C2CC(=O)NC2=O)cc1 (stereo not drawn)	-7.5	2.5	92.7*	65.6*	-0.7
O=C(/C=C/c1ccc(S(=O)(=O)N2CCOCC2)cc1)NC(=S)Nc1ccc(N2CCOCC2)cc1	-12.2	0.5	0.0	45.9*	1.8
O=C(NN=Cc1cccc([N+](=O)[O-])c1)c1cc2c(ccc3ccccc32)o1	x	x	-12.6	x	-18.0
O=C(NCc1ccncc1)[C@@H]1CCCN1C(=O)[C@@H]1CCCN1	x	12.1*	x	x	x
CC(C)CC(NC(=O)c1nc[nH]c1C(=O)NCc1ccc(CNC(=O)OC(C)(C)C)cc1)C(=O)OCc1ccccc1 (stereo not drawn)	x	x	-0.3	x	1.7
CC(C)Cc1cc(C(=O)N2CCCC(CO)(Cc3ccc(F)cc3)C2)no1 (stereo not drawn)	3.3	10.6*	-1.3	0.5	1.7
CCNC(=O)C[C@H]1CC[C@@H]2[C@H](COc3ccc(NC(=O)c4cccc(OC)c4)cc3C(=O)N2C)O1	x	4.7	x	x	x
COC(=O)C[C@H]1CC[C@@H]2[C@@H](COc3ccc(NC(=O)c4ccc(OC)cc4)cc3C(=O)N2C)O1	x	12.1*	x	x	x
CCCc1nc(SCC(=O)Nc2ccccc2)c2c(=O)n(C)c(=O)n(C)c2n1	-66.2	1.8	-4.1	0.1	5.5
N=C1/C(=C/c2cccs2)C(=O)N=C2SN=C(SCc3ccccc3)N12	2.5	x	83.1*	-0.6	83.5
O=C(NCCCSc1ccccc1)c1cc(Cl)ccc1O	-15.0	-2.0	88.7*	u	93.0*
COc1cccc(/C=C/c2ccc3cccc(O)c3n2)c1	-45.6	-0.3	-19.7	35.1*	5.0
Cc1cccc(Nc2nc(-c3ccc(O)cc3O)cs2)n1	-55.6	0.7	-16.1	121.0*	-7.7
O=C(NC1CCCCC1)[C@@H]1[C@@H](CO)[C@@H]2Cn3c(cccc3=O)[C@H]1N2CC1CCCC1	x	-8.4	x	x	x
Cc1ccc(C(=O)Nc2ccc(N3CCCC3)cc2)cc1	-46.9	0.2	-1.7	0.3	9.0
c1ccc(-c2ccc(SCc3cccnc3)nn2)nc1	-27.9	1.9	2.7	259.4*	1.2
COc1ccccc1-c1ccc([C@@H]2[C@H]3CN(C(=O)c4ccncc4)CCCCN3[C@H]2CO)cc1	x	-0.5	x	x	x
C[C@H](CO)N1C[C@H](C)[C@@H](CN(C)S(=O)(=O)c2ccccc2)Oc2ccc(NC(=O)CCCN(C)C)cc2CC1=O	x	-1.3	x	x	x
